Data on seven compounds can be found in PubChem BioAssay (NCATS).

Structures are written as SMILES. Records with an inconclusive call do not appear. The source made the active and inactive calls. The call rests on the fitted dose curve; in most records, active means well fitted curve in the direction sought with a large enough effect; inconclusive means small, poorly fitted or top-dose-only effect, or another doubt; inactive means no such curve, though single readings can be large; an effect the other way counts as inactive or inconclusive.

Experiment [1] is described as follows: Quantitative High-Throughput drug screen in 47 multiple myeloma cell lines against the NCATS MIPE library collection: ARD_JJKsccE7 cell viability assay (AID 1918929). The gist of the method: (§1)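 qHTS of the MIPE 4.0 collection: 500 myeloma cells/well, 48 h drug exposure at 37C in 5% CO2, then CellTiter-Glo for 5 min at room temperature before luminescence reading.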

A short description of experiment [2]: Quantitative High-Throughput drug screen in 47 multiple myeloma cell lines against the NCATS MIPE library collection: Karpas620_DSMZ cell viability assay (AID 1918959). Further: nearly all actives have a fitted effect of over 30% in size. The gist of the method: (§2)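 Myeloma cells (500 per well) were exposed to MIPE 4.0 compounds by pin transfer and incubated 48 hours at 37C, 5% CO2. Viability was read as ATP by CellTiter-Glo luminescence, normalised to DMSO (100%) and media-only (0%) wells.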

Experiment [3] is described as follows: Quantitative High-Throughput drug screen in 47 multiple myeloma cell lines against the NCATS MIPE library collection: KMM1_JCRB cell viability assay (AID 1918960). Further: nearly all actives have a fitted effect of over 30% in size. The procedure, abridged:
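Cell viability inhibition in this qHTS is measured via ATP content (CellTiter-Glo) after 48 h drug exposure at 37 °C. Wells hold 500 cells; DMSO-treated wells define 100% and medium-only wells 0%.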

Experiment [4] is described as follows: Quantitative High-Throughput drug screen in 47 multiple myeloma cell lines against the NCATS MIPE library collection: JIM1_ECACC cell viability assay (AID 1918964). The procedure, abridged:
as §1

The nature of experiment [5]: Quantitative High-Throughput drug screen in 47 multiple myeloma cell lines against the NCATS MIPE library collection: INA6_PLB cell viability assay (AID 1918965; further: nearly all actives have a fitted effect of over 55% in size). The gist of the method: (§3)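 CellTiter-Glo ATP luminescence gave viability after 48 h compound treatment at 37C of 500 multiple myeloma cells per well. Normalisation used DMSO-only wells as 100% and media-only wells as 0% viability; primary qHTS of approved and investigational drugs.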

Experiment [6] is described as follows: Quantitative High-Throughput drug screen in 47 multiple myeloma cell lines against the NCATS MIPE library collection: H1112_PLB cell viability assay (AID 1918967; further: nearly all actives have a fitted effect of over 30% in size). The gist of the method: as §1
Experiment [7] is described as follows: Quantitative High-Throughput drug screen in 47 multiple myeloma cell lines against the NCATS MIPE library collection: Karpas25_ECACC cell viability assay (AID 1918968; further: nearly all actives have a fitted effect of over 35% in size). The gist of the method:
as §1

The nature of experiment [8]: Quantitative High-Throughput drug screen in 47 multiple myeloma cell lines against the NCATS MIPE library collection: KMS27_JCRB cell viability assay (AID 1918970). Further: nearly all actives have a fitted effect of over 30% in size. The procedure, abridged: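 KMS27_JCRB myeloma cells, 500 per well, exposed 48 h at 37 C, 5% CO2 to MIPE 4.0 compounds. Viability from ATP by CellTiter-Glo luminescence, normalized to DMSO (100%) and medium-only (0%) wells.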

The nature of experiment [9]: Quantitative High-Throughput drug screen in 47 multiple myeloma cell lines against the NCATS MIPE library collection: KMS12PE_JCRB cell viability assay (AID 1918972). Further: nearly all actives have a fitted effect of over 30% in size. The procedure, abridged: as §3
The nature of experiment [10]: Quantitative High-Throughput drug screen in 47 multiple myeloma cell lines against the NCATS MIPE library collection: KMS21BM_JCRB cell viability assay (AID 1918974). The following applies: ATP luminescence, 48 h; viability: at 45.8 µM (top of the series) unless noted. The procedure, abridged:
as §1

Experiment [11] is described as follows: Quantitative High-Throughput drug screen in 47 multiple myeloma cell lines against the NCATS MIPE library collection: KMS26_JCRB cell viability assay (AID 1918975). Further: nearly all actives have a fitted effect of over 45% in size. The gist of the method:
(§4)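 Luminescent ATP measurement with CellTiter-Glo gives viability, scaled between DMSO-only wells (100%) and media-only wells (0%). Cells, 500 per well, faced library compounds for 48 hours at 37C.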

A short description of experiment [12]: Quantitative High-Throughput drug screen in 47 multiple myeloma cell lines against the NCATS MIPE library collection: KHM11_PLB cell viability assay (AID 1918962). Further: nearly all actives have a fitted effect of over 35% in size. The gist of the method: as §2
A short description of experiment [13]: Quantitative High-Throughput drug screen in 47 multiple myeloma cell lines against the NCATS MIPE library collection: JIM3_ECACC cell viability assay (AID 1918963; further: nearly all actives have a fitted effect of over 35% in size). The procedure, abridged:
as §2

A short description of experiment [14]: Quantitative High-Throughput drug screen in 47 multiple myeloma cell lines against the NCATS MIPE library collection: KMS20_JCRB cell viability assay (AID 1918973). Further: nearly all actives have a fitted effect of over 45% in size. The gist of the method: as §1
Experiment [15] in a line: Quantitative High-Throughput drug screen in 47 multiple myeloma cell lines against the NCATS MIPE library collection: MMM1_PLB cell viability assay (AID 1918976). Further: nearly all actives have a fitted effect of over 35% in size. The procedure, abridged:
(§5)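 ATP-based CellTiter-Glo luminescence after 48 h drug exposure (37 °C, 5% CO2) of 500 myeloma cells per well. DMSO-only wells set 100% viability, media-only wells 0%; MIPE 4.0 library added by pin tool.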

Experiment [16] in a line: Quantitative High-Throughput drug screen in 47 multiple myeloma cell lines against the NCATS MIPE library collection: NCIH929_DSMZ cell viability assay (AID 1918978). Further: nearly all actives have a fitted effect of over 35% in size. The procedure, abridged: as §5
Experiment [17] can be described thus: Quantitative High-Throughput drug screen in 47 multiple myeloma cell lines against the NCATS MIPE library collection: KMS12BM_JCRB cell viability assay (AID 1918971). Further: nearly all actives have a fitted effect of over 35% in size. The procedure, abridged: as §4
Experiment [18] is described as follows: Quantitative High-Throughput drug screen in 47 multiple myeloma cell lines against the NCATS MIPE library collection: MOLP8_DSMZ cell viability assay (AID 1918977). Further: nearly all actives have a fitted effect of over 45% in size. The gist of the method:
as §5

A short description of experiment [19]: Quantitative High-Throughput drug screen in 47 multiple myeloma cell lines against the NCATS MIPE library collection: JJN3_DSMZ cell viability assay (AID 1918966; further: nearly all actives have a fitted effect of over 50% in size). The gist of the method:
as §1
Potency means the concentration at half of the fitted maximal effect.

For `C[C@H](NC(=O)C(=O)Nc1ccccc1C(C)(C)C)C(=O)N[C@@H](CC(=O)O)C(=O)COc1c(F)c(F)cc(F)c1F`, the Potency in [1] was 1.18 µM (active); in experiment [2] it was 2.64 µM (active); in [3] it was 1.66 µM (active); in experiment [4], 4.18 µM (active); in experiment [5], 18.7 µM (active); in [7], 20.9 µM (active). In addition, the figures for the Potency in [8], in [9] and in experiment [10] were 3.32 µM (active), 4.69 µM (active) and 6.62 µM (active), respectively. In addition, the Potency entry in [6] and in experiment [11] was “inactive” in each case.
As to `CCOc1ccc(Nc2nc(-c3c(C)nc4ccccn34)cs2)cc1`, the Potency in experiment [1] is 0.001 µM (active); in experiment [2], 0.0015 µM (active); in [3] it was 0.001 µM (active); in experiment [12], 0.0743 µM (active); in [5], 0.0026 µM (active); in experiment [9] it was 0.003 µM (active). For the same compound, the values for the Potency in experiment [11], in experiment [15] and in [16] were 0.332 µM (active), 20.9 µM (active) and 52.6 nM (active), respectively. Moreover, the Potency entry in [13] and in experiment [14] was “inactive” throughout.
As for `NC(=O)c1cccc(-c2cc(Nc3ccc(OC(F)(F)F)cc3)ncn2)c1`, the Potency in experiment [1] was 14.8 µM (active); in experiment [2], 26.4 µM (active); in [3] it was 14.8 µM (active); in experiment [12] it was 14.8 µM (active); in [13], 18.7 µM (active); in [5] it was 14.8 µM (active). For the same compound, the Potency was 8.33 µM (active) in experiment [7]; 18.7 µM (active) in experiment [8]; 23.5 µM (active) in [17]; 16.6 µM (active) in [9]; 20.9 µM (active) in experiment [15].
Regarding `O=c1cc(N2CCOCC2)oc2c(-c3cccc4c3sc3ccccc34)cccc12`, the Potency in experiment [1] was 11.8 µM (active); in experiment [2] it was 16.6 µM (active); in experiment [3], 5.9 µM (active); in [12] it was 5.9 µM (active); in [13] it was 3.32 µM (active); in experiment [4], 2.96 µM (active). The Potency in [5] was 2.96 µM (active); in [6] it was 16.6 µM (active); in experiment [8], 18.7 µM (active); in experiment [17] it was 16.6 µM (active); in experiment [9], 11.8 µM (active); in experiment [14], 13.2 µM (active). Besides, the Potency is 20.9 µM (active) in experiment [11], 20.9 µM (active) in experiment [15], 4.18 µM (active) in experiment [18] and 3720 nM (active) in [16].
As to `COc1cccc(-c2cc(=O)c3ccccc3o2)c1N`, the Potency entry in [1], in [2], in [3], in experiment [8] and in experiment [18] was “inactive” throughout. The Potency is 5.26 µM (active) in experiment [12]; 2.35 µM (active) in [5]; 1.66 µM (active) in [7]; 7.43 µM (active) in experiment [14]; 332 nM (active) in experiment [16].
For `COc1ccc(C2CC(c3ccccc3)=NN2c2ccc(S(N)(=O)=O)cc2)cc1` (centres undefined), the Potency was 23.5 µM (active) in experiment [1]; 16.6 µM (active) in experiment [2]; 18.7 µM (active) in experiment [3]; 18.7 µM (active) in [13]; 14.8 µM (active) in [4]; 23.5 µM (active) in [5]. Moreover, the Potency in [6] was 14.8 µM (active); in [8] it was 8.33 µM (active); in experiment [17], 18.7 µM (active); in experiment [9], 11.8 µM (active). Moreover, the Potency entry in [12] was “inactive”.
`COC(=O)N[C@H](C(=O)N1CCC[C@@H]1c1ncc(-c2ccc(-c3ccc(-c4cnc([C@@H]5CCCN5C(=O)[C@@H](NC(=O)OC)C(C)C)[nH]4)cc3)cc2)[nH]1)C(C)C`: the Potency is 23.5 µM (active) in experiment [1]; 16.6 µM (active) in experiment [2]; 16.6 µM (active) in [3]; 18.7 µM (active) in [13]; 20.9 µM (active) in [4]; 23.5 µM (active) in experiment [19]. Also, the Potency was 23.5 µM (active) in experiment [8], 20.9 µM (active) in experiment [17] and 16.6 µM (active) in experiment [9].
